# Inconclusive results are not listed. Activity calls are given as the source filed them. Rule for the calls, unless noted: active = hit-call score of the fitted dose curve at least 0.9, where 1 is the maximum; inconclusive = response in the unintended direction; inactive = score below 0.9.
# Assays:
# [1] = biological target: Thyroid hormone receptor alpha (Rattus norvegicus) + Thyroid hormone receptor beta (Rattus norvegicus) (UniProt P18113+P63059); test: TOX21_TR_LUC_GH3_Antagonist_Followup: Tox21 GH3 Thyroid Hormone Receptor Antagonism Luciferase Follow-Up Assay (AID 2283942)
# In short: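 Rat pituitary GH3 cells with a TRα/TRβ-driven luciferase reporter, 5 h attachment, then 15 concentrations (92 uM to 5nM final) plus 1.0 nM T3 agonist, 24 h at 37C/5% CO2. ONE-Glo luminescence; signal change fitted against DMSO baseline.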
# THRA (gene 7067) = THRA (gene 7067) (UniProt P10827); test: TOX21_TRA_COA_Antagonist_Followup_ratio: Tox21 Thyroid Hormone Receptor alpha Antagonism through Coactivator Recruitment Follow-Up Assay, Ratio (AID 2283953)
# Chain of THRA (gene 7067) (P10827 whole entry, looked up, the tested form may be a part): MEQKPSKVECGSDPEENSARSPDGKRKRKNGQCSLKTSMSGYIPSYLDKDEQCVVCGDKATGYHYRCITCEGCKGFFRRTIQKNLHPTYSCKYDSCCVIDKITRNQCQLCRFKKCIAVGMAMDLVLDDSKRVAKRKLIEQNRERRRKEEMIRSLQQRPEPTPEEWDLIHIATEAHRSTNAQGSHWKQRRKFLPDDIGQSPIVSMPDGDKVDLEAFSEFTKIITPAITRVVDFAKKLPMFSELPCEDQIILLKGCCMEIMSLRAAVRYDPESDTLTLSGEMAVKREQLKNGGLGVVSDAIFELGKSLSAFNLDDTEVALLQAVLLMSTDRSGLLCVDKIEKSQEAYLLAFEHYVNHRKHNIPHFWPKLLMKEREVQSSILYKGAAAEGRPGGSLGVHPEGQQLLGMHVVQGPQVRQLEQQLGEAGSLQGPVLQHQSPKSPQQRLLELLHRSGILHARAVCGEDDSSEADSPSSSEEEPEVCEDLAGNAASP
# In short: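 This follow-up to the GH3 luciferase screen checks specificity in a cell-free format. It measures SRC-2 coactivator peptide binding to TRα LBD by TR-FRET and scores loss of ratio signal relative to DMSO.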
# THRB (gene 7068) [2] = biological target: THRB (gene 7068) (UniProt P10828); test: TOX21_TRB_BLA_Antagonist_Followup_ratio: Tox21 Thyroid Hormone Receptor beta Antagonism Beta-lactamase (BLA) Follow-Up Assay, Ratio (AID 2283958)
# Chain of THRB (gene 7068) (P10828 whole entry, looked up, the tested form may be a part): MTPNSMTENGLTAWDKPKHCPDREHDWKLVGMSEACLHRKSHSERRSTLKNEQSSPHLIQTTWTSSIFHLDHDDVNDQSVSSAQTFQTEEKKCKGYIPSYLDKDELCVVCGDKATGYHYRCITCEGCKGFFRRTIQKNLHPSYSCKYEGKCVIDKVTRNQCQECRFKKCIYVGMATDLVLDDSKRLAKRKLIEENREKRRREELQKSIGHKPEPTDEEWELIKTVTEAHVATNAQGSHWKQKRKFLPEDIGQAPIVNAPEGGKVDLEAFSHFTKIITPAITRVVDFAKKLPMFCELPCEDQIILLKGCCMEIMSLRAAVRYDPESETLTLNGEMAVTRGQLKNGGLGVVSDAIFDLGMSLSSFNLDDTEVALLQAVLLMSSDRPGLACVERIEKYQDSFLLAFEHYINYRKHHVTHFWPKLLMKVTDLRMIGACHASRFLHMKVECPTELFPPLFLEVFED
# In short: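 In this antagonist-mode follow-up, a stably integrated GAL4-TRβ LBD fusion drives a UAS-beta-lactamase reporter in HEK293T cells. Loss of ratio signal relative to DMSO after 18 h treatment indicates activity; parallel CellTiter-Glo flags cytotoxicity.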
# [3] = TOX21_TRB_BLA_Antagonist_Followup_viability: Viability Assessment in the Tox21 Thyroid Hormone Receptor beta Antagonism Beta-lactamase (BLA) Follow-Up Assay (AID 2283961)
# In short: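 In the same wells as the reporter read, cell health was gauged by CellTiter-Glo ATP luminescence, with signal loss indicating reduced viability. Cells had been exposed to test compounds for 18 h.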
# THRB (gene 7068) [4] = biological target: THRB (gene 7068) (UniProt P10828); test: TOX21_TRB_COA_Antagonist_Followup_ratio: Tox21 Thyroid Hormone Receptor beta Antagonism through Coactivator Recruitment Follow-Up Assay, Ratio (AID 2283967)
# In short: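 Cell-free TR-FRET coactivator recruitment with GST-tagged TRβ LBD (5.0 nM) and fluorescein-labeled SRC-2 peptide (200 nM) detected by terbium anti-GST antibody (2 nM). The 520:495 nm emission ratio was normalized to DMSO (0%) and T3 (100%).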
# [5] = biological target: Retinoic acid receptor RXR-alpha (Homo sapiens) (UniProt P19793); test: TOX21_TR_RXR_BLA_Antagonist_Followup_ratio: Tox21 Thyroid Hormone Receptor beta Retinoid X Receptor alpha (RXRa) Antagonism Beta-lactamase (BLA) Follow-Up Assay, Ratio (AID 2283972)
# Chain of Retinoic acid receptor RXR-alpha (Homo sapiens) (P19793 whole entry, looked up): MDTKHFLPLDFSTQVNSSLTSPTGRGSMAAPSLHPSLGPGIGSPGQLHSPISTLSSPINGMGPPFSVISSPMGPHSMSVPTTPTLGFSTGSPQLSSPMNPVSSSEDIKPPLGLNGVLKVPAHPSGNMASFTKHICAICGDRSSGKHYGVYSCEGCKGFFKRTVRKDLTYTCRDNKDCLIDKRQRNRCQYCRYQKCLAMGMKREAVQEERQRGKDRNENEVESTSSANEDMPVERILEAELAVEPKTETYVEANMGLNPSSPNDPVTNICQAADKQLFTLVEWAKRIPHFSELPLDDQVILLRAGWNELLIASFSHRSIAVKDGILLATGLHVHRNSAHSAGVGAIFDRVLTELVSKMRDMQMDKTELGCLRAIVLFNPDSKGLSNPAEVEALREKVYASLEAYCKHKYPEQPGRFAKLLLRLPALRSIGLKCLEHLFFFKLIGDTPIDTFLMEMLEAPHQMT
# In short: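 Compounds were tested in triplicate at 11 concentrations on RXRa-bla HEK293T cells for 16 h. Substrate cleavage ratio, normalized to DMSO, gave the endpoint.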
# [6] = TOX21_TR_RXR_BLA_Antagonist_Followup_viability: Viability Assessment in the Tox21 Thyroid Hormone Receptor beta Retinoid X Receptor alpha (RXRa) Antagonism Beta-lactamase (BLA) Follow-Up Assay (AID 2283979)
# In short: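 RXRa-UAS-bla HEK293T cells seeded 2,500/well in phenol red-free DMEM with 2% charcoal-stripped FBS, attached 5 h, then exposed to compounds at 11 concentrations in triplicate for 16 h at 37C/5% CO2. Viability read by CellTiter-Glo ATP luminescence; bidirectional fit versus DMSO.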
# [7] = TOX21_PR_LUC_Followup_Agonist_viability: Viability Assessment in the Tox21 HEK293 Progesterone Receptor (PR) Agonism Luciferase Follow-Up Assay (AID 2283941);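 note: loss of signal means cytotoxicity so actives lower viability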
# In short: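 Luminescent ATP quantitation (CellTiter-Glo) serves as the read-out; a drop flags cytotoxic compounds. Cells are HEK293-PR-A-luc grown in 10% charcoal-stripped FBS, plated 3,000/well, and exposed to compound for 16 h.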
# [8] = TOX21_TR_RXR_BLA_Agonist_Followup_viability: Viability Assessment in the Tox21 Thyroid Hormone Receptor beta Retinoid X Receptor alpha (RXRa) Agonism Beta-lactamase (BLA) Follow-Up Assay (AID 2283970)
# In short: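 In qHTS format, RXRa-bla HEK293T cells (2,500/well) received compound for 16h. ATP content was then measured with CellTiter-Glo, and responses were fitted bidirectionally relative to DMSO controls.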
# [9] = CCTE_Harrill_HTTr_Viability_DMEM_6hr: (Pilot) CCTE's 6-hour Cell Viability Assessment for the High-Throughput Transcriptomics (HTTr) Platform, in MCF-7 cells cultured in DMEM + 10% fetal bovine serum, Harrill Lab (AID 2283973; active = hit-call score of the fitted dose curve at least 0.9, where 1 is the maximum; inactive = score below 0.9)
# In short: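 MCF-7 cells in DMEM + 10% FBS, eight-point dilution series, 6 h exposure. Membrane integrity by propidium iodide exclusion with high-content imaging; bidirectional fit versus DMSO.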
# [10] = CCTE_Harrill_HTTr_Viability_DMEM_12hr: (Pilot) CCTE's 12-hour Cell Viability Assessment for the High-Throughput Transcriptomics (HTTr) Platform, in MCF-7 cells cultured in DMEM + 10% fetal bovine serum, Harrill Lab (AID 2283974; active = hit-call score of the fitted dose curve at least 0.9, where 1 is the maximum; inactive = score below 0.9)
# In short: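 MCF-7 cells in DMEM + 10% FBS exposed 12 h to an eight-point dilution series; membrane integrity scored by propidium iodide exclusion with high-content imaging, bidirectional fitting versus DMSO.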
# [11] = CCTE_Harrill_HTTr_Viability_DMEM_24hr: (Pilot) CCTE's 24-hour Cell Viability Assessment for the High-Throughput Transcriptomics (HTTr) Platform, in MCF-7 cells cultured in DMEM + 10% fetal bovine serum, Harrill Lab (AID 2283975; active = hit-call score of the fitted dose curve at least 0.9, where 1 is the maximum; inactive = score below 0.9)
# In short: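 MCF-7 cells in DMEM with 10% FBS exposed for 24 hours to an eight-point dilution series. Membrane integrity by propidium iodide exclusion with high content imaging; bidirectional fit against DMSO.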
# [12] = CCTE_Harrill_HTTr_Viability_PRF_DMEM_6hr: (Pilot) CCTE's 6-hour Cell Viability Assessment for the High-Throughput Transcriptomics (HTTr) Platform, in MCF-7 cells cultured phenol red-free DMEM + 10% charcoal-stripped fetal bovine serum, Harrill Lab (AID 2283976; active = hit-call score of the fitted dose curve at least 0.9, where 1 is the maximum; inactive = score below 0.9)
# In short: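 MCF-7 cells in phenol red-free DMEM with 10% charcoal-stripped FBS exposed 6 hours to an eight-point dilution series. Propidium iodide exclusion imaged; curves fitted bidirectionally against DMSO.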
# [13] = CCTE_Harrill_HTTr_Viability_PRF_DMEM_12hr: (Pilot) CCTE's 12-hour Cell Viability Assessment for the High-Throughput Transcriptomics (HTTr) Platform, in MCF-7 cells cultured in phenol red-free DMEM + 10% charcoal-stripped fetal bovine serum, Harrill Lab (AID 2283977; active = hit-call score of the fitted dose curve at least 0.9, where 1 is the maximum; inactive = score below 0.9)
# In short: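 MCF-7 cells in phenol red-free DMEM with 10% charcoal-stripped FBS exposed 12 hours to an eight-point dilution series. Viability assessed by high-content imaging of propidium iodide exclusion; bidirectional fit versus DMSO.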
# [14] = CCTE_Harrill_HTTr_Viability_PRF_DMEM_24hr: (Pilot) CCTE's 24-hour Cell Viability Assessment for the High-Throughput Transcriptomics (HTTr) Platform, in MCF-7 cells cultured in phenol red-free DMEM + 10% charcoal-stripped fetal bovine serum, Harrill Lab (AID 2283980; active = hit-call score of the fitted dose curve at least 0.9, where 1 is the maximum; inactive = score below 0.9)
# In short: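 MCF-7 cells in phenol red-free DMEM with 10% charcoal-stripped FBS, eight-point dilution series, 24 h exposure. Membrane integrity by propidium iodide exclusion with high content imaging; bidirectional fit vs DMSO.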
# [15] = CCTE_Harrill_HTTr_Apoptosis_DMEM_6hr: (Pilot) CCTE's 6-hour Apoptosis Assessment for the High-Throughput Transcriptomics (HTTr) Platform, in MCF-7 cells cultured in DMEM + 10% fetal bovine serum, Harrill Lab (AID 2283981; active = hit-call score of the fitted dose curve at least 0.9, where 1 is the maximum; inactive = score below 0.9)
# In short: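 Caspase-3/7 activation read by high content imaging with CellEvent Caspase 3/7 Green in MCF-7 cells (DMEM + 10% FBS), 6 h after dosing; eight-point dilution series. Bidirectional fitting relative to DMSO baseline.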
# [16] = CCTE_Harrill_HTTr_Apoptosis_DMEM_12hr: (Pilot) CCTE's 12-hour Apoptosis Assessment for the High-Throughput Transcriptomics (HTTr) Platform, in MCF-7 cells cultured in DMEM + 10% fetal bovine serum, Harrill Lab (AID 2283982; active = hit-call score of the fitted dose curve at least 0.9, where 1 is the maximum; inactive = score below 0.9)
# In short: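 MCF-7 cells in DMEM + 10% FBS, exposed 12 h to an eight-point dilution series; caspase-3/7 activation imaged with CellEvent Green. Bidirectional fit versus DMSO.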
# [17] = CCTE_Harrill_HTTr_Apoptosis_DMEM_24hr: (Pilot) CCTE's 24-hour Apoptosis Assessment for the High-Throughput Transcriptomics (HTTr) Platform, in MCF-7 cells cultured in DMEM + 10% fetal bovine serum, Harrill Lab (AID 2283983; active = hit-call score of the fitted dose curve at least 0.9, where 1 is the maximum; inactive = score below 0.9)
# In short: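 MCF-7 cells in DMEM + 10% FBS, eight-point dilution series, 24 h exposure. Caspase-3/7 activation imaged by high-content imaging with CellEvent Caspase 3/7 Green. Bidirectional curve fitting against DMSO baseline.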
# [18] = CCTE_Harrill_HTTr_Apoptosis_PRF_DMEM_6hr: (Pilot) CCTE's 6-hour Apoptosis Assessment for the High-Throughput Transcriptomics (HTTr) Platform, in MCF-7 cells cultured phenol red-free DMEM + 10% charcoal-stripped fetal bovine serum, Harrill Lab (AID 2283984; active = hit-call score of the fitted dose curve at least 0.9, where 1 is the maximum; inactive = score below 0.9)
# In short: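 MCF-7 cells in phenol red-free DMEM + 10% charcoal-stripped FBS, eight-point dilution series, 6 h exposure. Caspase-3/7 activation imaged by high-content imaging with CellEvent Caspase 3/7 Green; bidirectional fit versus DMSO baseline.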
# [19] = CCTE_Harrill_HTTr_Apoptosis_PRF_DMEM_24hr: (Pilot) CCTE's 24-hour Apoptosis Assessment for the High-Throughput Transcriptomics (HTTr) Platform, in MCF-7 cells cultured in phenol red-free DMEM + 10% charcoal-stripped fetal bovine serum, Harrill Lab (AID 2283986; active = hit-call score of the fitted dose curve at least 0.9, where 1 is the maximum; inactive = score below 0.9)
# In short: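 MCF-7 cells in phenol red-free DMEM with 10% charcoal-stripped FBS, exposed 24 h across an eight-point dilution series. Caspase-3/7 activation imaged with CellEvent Green by high content imaging; bidirectional fitting against DMSO.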
smiles,measurement,setting,value
Nc1ccn([C@@H]2O[C@H](CO)[C@@H](O)C2O)c(=O)n1 (some centres not stated),outcome,[1],inactive
same,outcome,THRA (gene 7067),inactive
same,outcome,THRB (gene 7068) [2],inactive
same,outcome,[3],inactive
same,outcome,THRB (gene 7068) [4],inactive
same,outcome,[5],inactive
same,outcome,[6],inactive
Nc1cc(Cl)c(-c2cc(Cl)c(N)cc2Cl)cc1Cl,AC50,[1],58.1 µM (active)
same,outcome,THRA (gene 7067),inactive
same,AC50,THRB (gene 7068) [2],6.14 µM (active)
same,AC50,[3],60.1 µM (active)
same,outcome,THRB (gene 7068) [4],inactive
same,AC50,[5],24.6 µM (active)
same,AC50,[6],28 µM (active)
C[C@]12CC[C@@H]3c4ccc(O)cc4CC[C@H]3[C@@H]1C[C@@H](O)[C@@H]2O,outcome,[7],inactive
O=c1cc(-c2ccccc2)oc2ccc3ccccc3c12,outcome,[1],inactive
same,outcome,THRA (gene 7067),inactive
same,outcome,[3],inactive
same,outcome,THRB (gene 7068) [4],inactive
same,outcome,[6],inactive
COc1ccccc1NC(=O)c1cc2ccccc2cc1O,AC50,[1],27.2 µM (active)
same,AC50,THRB (gene 7068) [2],38.3 µM (active)
same,AC50,[3],28.3 µM (active)
same,AC50,[5],22 µM (active)
same,AC50,[6],24.1 µM (active)
Clc1ccc(Nc2nnc(Cc3ccncc3)c3ccccc23)cc1,outcome,[1],inactive
same,outcome,THRA (gene 7067),inactive
same,outcome,THRB (gene 7068) [2],inactive
same,outcome,[5],inactive
C=C(c1ccc(C(=O)O)cc1)c1cc2c(cc1C)C(C)(C)CCC2(C)C,outcome,[8],inactive
CCCCc1oc2ccccc2c1C(=O)c1cc(I)c(OCCN(CC)CC)c(I)c1,outcome,[9],inactive
same,AC50,[10],46.3 µM (active)
same,AC50,[11],73.9 µM (active)
same,outcome,[12],inactive
same,AC50,[13],39.5 µM (active)
same,AC50,[14],70.4 µM (active)
same,outcome,[15],inactive
same,outcome,[16],inactive
same,AC50,[17],81.6 µM (active)
same,outcome,[18],inactive
same,AC50,[19],74.5 µM (active)
CC(C)c1c(C(=O)Nc2ccccc2)c(-c2ccccc2)c(-c2ccc(F)cc2)n1CC[C@@H](O)C[C@@H](O)CC(=O)O,outcome,THRA (gene 7067),inactive
same,outcome,THRB (gene 7068) [2],inactive
same,outcome,[3],inactive
same,outcome,THRB (gene 7068) [4],inactive
same,outcome,[5],inactive
same,outcome,[6],inactive

# Reference: PubChem BioAssay (EPA / NIEHS)
